Assay outcomes (PubChem)
The list is not random: actives were taken first. Their share in the collection is about 2.5%.
Akt phos inh: inhibitors of Akt phosphorylation; activity change, % for hits at 50 µM; Neuro2A IGF-stimulated pAkt S473 HTRF, 20 min; stronger effect = lower value; actives 0.32% (n = 360,000); in the data active = activity change below about -80%; inconclusive = mostly about -51% to -80%
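Neuro2A cells (4,500/well, DMEM with 0.5% FBS) were treated with compound at a single 50 µM final concentration, stimulated with 6 nM IGF for 20 min at 37 °C, and lysed. Phospho-Akt Ser473 was read by HTRF as 665/615 ratio ×10^4.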
Anesthetic bind: candidate novel general anesthetic via apoferritin binding; P02791; apoferritin/1-aminoanthracene competitive binding, fluorescence; Potency, µM (top dose mostly 77.5 µM), most hits filed as inhibitors; actives 0.074% (n = 350,000); AID 485281; note: nearly all actives have a fitted effect of over 20% in size
Target sequence (P02791 2-175 limits assumed): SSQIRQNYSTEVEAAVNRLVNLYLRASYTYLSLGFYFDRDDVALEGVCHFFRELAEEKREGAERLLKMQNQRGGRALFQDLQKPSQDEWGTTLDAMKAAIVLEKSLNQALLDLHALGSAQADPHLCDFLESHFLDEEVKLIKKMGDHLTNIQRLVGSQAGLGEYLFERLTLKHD
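Concentration-response curves derived by four-parameter Hill fitting of normalized fluorescence, where compounds displaced 1-AMA from 10 uM horse apoferritin following a brief 10 min room-temperature incubation; propofol titration acted as positive control.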
Mito fusion act: blocks mitochondrial division or promotes mitochondrial fusion; S. cerevisiae fusion-defective mutant growth rescue, CellTiterGlo 48 h; Potency, µM (doses to about 46.1 µM), actives largely listed as activators; actives 0.23% (n = 320,000); AID 485298; note: nearly all actives have a fitted effect of over 45% in size
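S. cerevisiae fusion-defective temperature-sensitive mutants (e.g. fzo1-1, mgm1-5) grown 48 h at 37C in YPEG (ethanol/glycerol non-fermentable) medium with 23 nl compound per well; growth rescue read as CellTiterGlo luminescence.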
aSyn rescue: rescues yeast growth from alpha-synuclein toxicity; Yeast expressing alpha-synuclein, growth rescue, BacTiter-Glo, 24 h; Potency, µM (doses to about 46.1 µM), usual class: activators; actives 0.14% (n = 370,000); note: nearly all actives have a fitted effect of over 65% in size
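Rescue of yeast growth: cells expressing toxic alpha-synuclein, induced in galactose at OD600 0.02, incubated with compound 24 h at 30 C. ATP luminescence quantified growth; inhibitors of toxicity appear as activators.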
CCT chaperon mod: changes cytosolic chaperonin activity. purified chaperonin ATPase assay, HTRF ADP detection, 30 min. activity change, % (concentration not given with the values), hits read low. actives 0.3% (n = 360,000); in the data active = activity change below about -30%
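Enzyme 40 or 20 nM (batch-dependent) in Tris pH 7.4/KCl/MgCl2/DTT; cpd 76 uM single point; ATP 10 uM; 30 min 37 °C; Transcreener ADP HTRF detection, 30 min RT; ratio 665/615.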
TDP-43 yeast inh: inhibitors of TDP-43 toxicity in yeast; TDP-43 expressing yeast growth rescue, BacTiter-Glo, 24 h; Potency, µM (doses to about 46.1 µM), actives largely listed as activators; actives 1.8% (n = 410,000); AID 652104; note: nearly all actives have a fitted effect of over 50% in size
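Readout is BacTiter-Glo luminescence of cell growth, so inhibitors register as activators. TDP-43-expressing yeast at OD600=0.02 in galactose medium, after raffinose pregrowth to mid-log, were incubated with compound for 24 hr at 30 deg C.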
Of the large screens only hits and unclear results are named; the others gave an inactive call. Unless noted, calls come from the whole dose curve; as a rule, active = well fitted curve in the direction sought with a large enough effect; inconclusive = small, poorly fitted or top-dose-only effect, or another doubt; inactive = no such curve, though single readings can be large; an effect the other way counts as inactive or inconclusive.

COc1ccc(NC(=O)CSc2c3c(nc4ccc(Cl)cc24)CCCC3)cc1Cl	TDP-43 yeast inh 11µM (no result: Akt phos inh, Mito fusion act, aSyn rescue, CCT chaperon mod)
CN(C)c1ccc(/C=C/c2ccnc3c(N)cccc23)cc1	none (no result: Akt phos inh, Anesthetic bind, Mito fusion act, CCT chaperon mod, TDP-43 yeast inh)
CC1CCCCN1S(=O)(=O)c1ccc2[nH]c(=O)cc(C(=O)NCCc3ccc(Cl)cc3)c2c1 (centres undefined)	Anesthetic bind inconclusive (no result: Akt phos inh, Mito fusion act, aSyn rescue, CCT chaperon mod)
Cc1ccc2c(C)c(C(=O)N3CCN(c4cnccn4)CC3)oc2c1C	TDP-43 yeast inh 13µM
CC(=O)c1ccc(NC(=O)c2ccc(CSc3ccccc3)o2)cc1	Mito fusion act inconclusive, TDP-43 yeast inh 16µM
O=C(CSc1nnnn1Cc1ccccc1)N1CCN(c2ccccc2)CC1	CCT chaperon mod -37
Cc1ccc2nc(N3CCCCC3)c(C=O)c(=O)n2c1	none (no result: Akt phos inh, aSyn rescue, CCT chaperon mod, TDP-43 yeast inh)
N#Cc1ncc(C(F)(F)F)cc1Sc1ccc(N)cc1	Anesthetic bind inconclusive, TDP-43 yeast inh 14µM
Cc1ccccc1C(=O)/C(C#N)=N/Nc1c(C)n(C)n(-c2ccccc2)c1=O	aSyn rescue 15.8µM, TDP-43 yeast inh 35.5µM
Cc1cc(C)c(NC(=O)Cn2c(=O)n(CCc3ccccc3)c(=O)c3ccccc32)c(C)c1	TDP-43 yeast inh inconclusive (no result: Akt phos inh, Mito fusion act, aSyn rescue, CCT chaperon mod)
COc1ccc(-c2csc(NC(=O)C3COc4ccccc4O3)n2)cc1OC (centres undefined)	TDP-43 yeast inh 35µM
O=C(Nc1ccc(F)cc1)c1ccc(CSc2ccccc2)o1	Mito fusion act inconclusive, TDP-43 yeast inh 16µM
c1ccc(Nc2nc(-c3cccs3)cs2)nc1	TDP-43 yeast inh 35µM
O=C(OCc1ccccc1)[C@@H]1COC(c2ccc(Br)cc2)=N1	none (no result: Akt phos inh, Mito fusion act, aSyn rescue, CCT chaperon mod, TDP-43 yeast inh)
Cc1ccc(NS(=O)(=O)c2ccc(-c3cnc(C4CC4)o3)cc2)cc1	aSyn rescue inconclusive, TDP-43 yeast inh inconclusive
Oc1ccc(/C=N/NC(=S)NCc2ccco2)cc1	Akt phos inh -116%
C=CCNc1nc2cc(-c3ccccc3C)sc2c(=O)n1C	TDP-43 yeast inh 35µM (no result: Anesthetic bind, Mito fusion act)
O=C(Nc1ccccc1C(F)(F)F)N1CCC(CN2CCc3ccccc3C2)CC1	none (no result: Akt phos inh, Mito fusion act, aSyn rescue, CCT chaperon mod)
Cc1csc(NC(=O)CSc2nc3ccccc3s2)n1	TDP-43 yeast inh 25.1µM
CC(=O)/C=C1\C(=O)N(C)c2ccccc21	none (no result: Akt phos inh, Anesthetic bind, CCT chaperon mod, TDP-43 yeast inh)
CCOC(=O)C1=CCN(S(=O)(=O)c2ccccc2)C1c1ccccc1 (centres undefined)	TDP-43 yeast inh inconclusive (no result: Anesthetic bind, Mito fusion act)
COc1ccc(/C=C(\C)C(=O)c2c(C)cc(C)[nH]c2=O)cc1	none (no result: Anesthetic bind, Mito fusion act)
CCOc1ccc(NC(=O)COC(=O)c2ccccc2OCc2ccccc2Br)cc1	none (no result: Akt phos inh, Anesthetic bind, Mito fusion act, CCT chaperon mod, TDP-43 yeast inh)
Cc1ccc2nc(N3CCN(c4ccccc4F)CC3)c(C=O)c(=O)n2c1	TDP-43 yeast inh 16µM
Cc1ccc(CCC(=O)Nc2ccc(C#N)cc2)o1	CCT chaperon mod -103 (no result: Akt phos inh)
COc1ccccc1C1=Nn2c(nnc2-c2cccc(OC)c2OC)SC1	none (no result: Akt phos inh, Mito fusion act, aSyn rescue, CCT chaperon mod, TDP-43 yeast inh)
c1cncc(-c2nc(-c3cccs3)cs2)c1	Anesthetic bind inconclusive
CCCOc1ccc(F)cc1-c1cc(C(=O)Nc2ccc(OC)cc2C)[nH]n1	TDP-43 yeast inh 25µM (no result: Anesthetic bind, Mito fusion act)
COc1cccc(CNc2nc3cc(-c4ccc(C)cc4)sc3c(=O)n2C)c1OC	aSyn rescue inconclusive, TDP-43 yeast inh 25µM (no result: Anesthetic bind, Mito fusion act)
COc1ccc2nc3cccc(OC)c3nc2c1	TDP-43 yeast inh 22µM
Clc1ccccc1N/N=C/c1ccc2c(c1)OCO2	TDP-43 yeast inh 18µM
Cc1ccc(CNCc2cn[nH]c2-c2ccc(C)cc2)cc1	none (no result: Akt phos inh, Anesthetic bind, Mito fusion act, CCT chaperon mod, TDP-43 yeast inh)
Cn1c(C(=O)NCc2cccnc2)cc2sccc21	Akt phos inh -83%
O=C1c2sc3nc4ccccc4n3c2C(=O)N1c1ccccc1Cl	TDP-43 yeast inh 11µM
CCOC(=O)c1c(-c2ccc(F)cc2)csc1NC(=O)CCN1C(=O)c2ccccc2C1=O	none
Cc1ccc(CNC(=O)CCC(=O)N2CC3CCCN3c3ccccc32)cc1 (centres undefined)	none (no result: Akt phos inh, Mito fusion act, aSyn rescue, CCT chaperon mod)
CC(C)C1NC2(C(=O)c3ccccc3C2=O)C2C(=O)N(c3ccc(F)cc3)C(=O)C12 (centres undefined)	Akt phos inh -120%
CC(C)(C)c1ccc(C(=O)NCCc2csc3nc(-c4ccccc4F)nn23)cc1	Anesthetic bind inconclusive, TDP-43 yeast inh 35µM (no result: Akt phos inh, Mito fusion act, aSyn rescue, CCT chaperon mod)
CC(C)Oc1ccc(C(=O)NCc2cccnc2)cc1	Akt phos inh -119%
CC(=O)c1ccc(N2CCN(c3ncccn3)CC2)cc1	Mito fusion act 25µM
COc1cc(/C=C2\C(=O)ON=C2c2ccccc2)cc(Br)c1O	TDP-43 yeast inh 11µM
